Data from PubChem BioAssay (EPA / NIEHS).
Several values for one entry are separate records, joined by “and”; a condition that tells them apart may be missing. Identical values can stand only once. More than one record can exist for a structure, and the calls need not agree. Activity calls are given as the source filed them. How the source made its calls: active means hit-call score of the fitted dose curve at least 0.9, where 1 is the maximum; inactive means score below 0.9.

Columns and labels:
[1] = read-out: Collagen I, COL1A1 (gene 1277); assay: BSK_hDFCGF_CollagenI: BioMAP Diversity Plus: hDFCGF Assay for Collagen I Biomarker Activity (AID 2284250); settings: primary human foreskin fibroblasts
Method in brief: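 Collagen I quantified by ELISA 24 h after chemical dosing of human dermal fibroblast primary cells, with parallel SRB staining (0.1%, TCA-fixed, 560 nm) for overt cytotoxicity.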

[2] = read-out: Plasminogen activator inhibitor-1 (PAI1), SERPINE1 (gene 5054); assay: BSK_KF3CT_PAI1: BioMAP Diversity Plus: KF3CT Assay for Plasminogen activator inhibitor-1 (PAI1) Biomarker Activity (AID 2284252); settings: primary human keratinocytes with fibroblasts
Method in brief: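 PAI-1 levels quantified by ELISA after 24 h compound exposure of primary human skin keratinocytes co-cultured with fibroblasts. Activity is the gain relative to DMSO; cytotoxicity tracked in parallel cultures via SRB staining.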

[3] = read-out: Monocyte Chemoattractant Protein-1 (MCP1), CCL2 (gene 6347); assay: BSK_IMphg_MCP1: BioMAP Diversity Plus: IMphg Assay for Monocyte Chemoattractant Protein-1 (MCP1) Biomarker Activity (AID 2284253); settings: primary human endothelial cells with macrophages
Method in brief: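 ELISA readout of MCP-1 at 24 hours in IMphg co-cultures of venular endothelial cells and macrophages, normalised to DMSO; parallel cultures stained with sulforhodamine B for overt cytotoxicity.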

[4] = read-out: Interleukin-8 (IL8), CXCL8 (gene 3576); assay: BSK_KF3CT_IL8: BioMAP Diversity Plus: KF3CT Assay for Interleukin-8 (IL8) Biomarker Activity (AID 2284254); settings: primary human keratinocytes with fibroblasts
Method in brief: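 Using parallel SRB-stained cultures to flag overt toxicity, the study quantified IL-8 by ELISA in human keratinocyte–foreskin fibroblast co-cultures 24 h after dosing, with DMSO as negative control and baseline.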

[5] = read-out: Macrophage Inflammatory Protein-1 Alpha (MIP1a), CCL3 (gene 6348); assay: BSK_IMphg_MIP1a: BioMAP Diversity Plus: IMphg Assay for Macrophage Inflammatory Protein-1 Alpha (MIP1a) Biomarker Activity (AID 2284255); settings: primary human endothelial cells with macrophages
Method in brief: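 MIP-1a protein levels were quantified by ELISA after 24 h treatment of human endothelial cell–macrophage co-cultures, compared with DMSO. Parallel cultures were fixed with TCA and stained with 0.1% SRB to gauge overt cytotoxicity.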

[6] = read-out: Plasminogen activator inhibitor-1 (PAI1), SERPINE1 (gene 5054); assay: BSK_MyoF_PAI1: BioMAP Diversity Plus: MyoF Assay for Plasminogen activator inhibitor-1 (PAI1) Biomarker Activity (AID 2284256); settings: primary human lung fibroblasts;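 on outcome: PAI-1 protein level measured by ELISA in fibroblast cultures; PAI-1 read 24 h after compound addition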
Method in brief: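 In this multiplexed primary-cell system, fibroblasts from human lung received compound for 24 h before ELISA detection of PAI-1; overt toxicity was checked by SRB (0.1%, TCA-fixed, 560 nm) in parallel wells.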

CD69, CD69 (gene 969) = assay: BSK_IMphg_CD69: BioMAP Diversity Plus: IMphg Assay for CD69 Biomarker Activity (AID 2284257); settings: primary human endothelial cells with macrophages
Method in brief: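 Readout is ELISA for CD69 in primary human venular endothelial cell/macrophage co-culture, taken at 24 h post-dosing. SRB staining of parallel cultures gauged overt cytotoxicity; signal increase versus DMSO defined activity.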

[7] = read-out: Eotaxin 3, CCL26 (gene 10344); assay: BSK_BF4T_Eotaxin3: BioMAP Diversity Plus: BF4T Assay for Eotaxin 3 Biomarker Activity (AID 2284258); settings: primary human bronchial epithelial cells with fibroblasts
Method in brief: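 ELISA measurement of Eotaxin-3 after 24 h chemical exposure in a bronchial epithelial/dermal fibroblast co-culture, with DMSO as baseline. Parallel SRB staining (0.1% SRB after 10% TCA fixation, 560 nm) flagged overt cytotoxicity.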

[8] = read-out: Monocyte Chemoattractant Protein-1 (MCP1), CCL2 (gene 6347); assay: BSK_BF4T_MCP1: BioMAP Diversity Plus: BF4T Assay for Monocyte Chemoattractant Protein-1 (MCP1) Biomarker Activity (AID 2284259); settings: primary human bronchial epithelial cells with fibroblasts
Method in brief: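 MCP-1 ELISA readout taken 24 h after dosing in the BF4T system (bronchial epithelial cells plus dermal fibroblasts). Parallel SRB total-protein staining flagged cytotoxicity; DMSO served as baseline, positive fitting direction.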

[9] = read-out: Interferon-inducible T-cell alpha chemoattractant (ITAC), CXCL11 (gene 6373); assay: BSK_hDFCGF_ITAC: BioMAP Diversity Plus: hDFCGF Assay for Interferon-inducible T-cell alpha chemoattractant (ITAC) Biomarker Activity (AID 2284251); settings: primary human foreskin fibroblasts
Method in brief: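 Chemical dosing of primary human foreskin fibroblast cultures preceded ELISA measurement of I-TAC at 24 h. Response was analysed in the positive direction using DMSO as baseline, while parallel SRB staining measured cytotoxicity.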

Compound: O=S(=O)(OCCOC(F)(F)F)C(F)(F)F
- outcome [1]: inactive
- outcome [2]: inactive
- outcome [3]: inactive
- outcome [4]: inactive
- outcome [5]: inactive
- outcome [6]: inactive
- outcome (CD69, CD69 (gene 969)): inactive
- outcome [7]: inactive
- outcome [8]: inactive

Compound: C=CC(F)(F)C(F)(F)C(F)(F)C(F)(F)C(F)(F)C(F)(F)C(F)(F)C(F)(F)C=C
- outcome [1]: inactive
- outcome [9]: inactive
- outcome [2]: inactive
- outcome [3]: inactive
- outcome [4]: inactive
- outcome [5]: inactive
- outcome [6]: inactive
- outcome (CD69, CD69 (gene 969)): inactive
- outcome [7]: inactive
- outcome [8]: inactive

Compound: O=C(O)C(F)(OC(F)(F)C(F)(OC(F)(F)C(F)(F)C(F)(F)F)C(F)(F)F)C(F)(F)F (configuration not stated)
- outcome [1]: inactive
- outcome [2]: inactive
- outcome [3]: inactive
- outcome [4]: inactive
- outcome [5]: inactive
- outcome [6]: inactive
- outcome (CD69, CD69 (gene 969)): inactive
- outcome [7]: inactive
- outcome [8]: inactive

Compound: O=C(O)C(F)(F)C(F)(F)OC(F)(F)F
- outcome [1]: inactive
- outcome [9]: inactive
- outcome [2]: inactive
- outcome [3]: inactive
- outcome [4]: inactive
- outcome [5]: inactive
- outcome [6]: inactive
- outcome [7]: inactive
- outcome [8]: inactive

Compound: OCCCC(F)(F)C(F)(F)C(F)(F)C(F)(F)C(F)(F)C(F)(F)C(F)(F)F
- AC50 [1]: 15.8 µM (active) and 7.13 µM (active)
- AC50 [9]: 13 µM (active) and 11.8 µM (active)
- AC50 [2]: 21.7 µM (active) and 46.1 µM (active)
- AC50 [3]: 52 µM (active) and 24.2 µM (active)
- AC50 [4]: 49.3 µM (active) and 46.4 µM (active)
- AC50 [5]: 37.5 µM (active)
- outcome [5]: inactive
- AC50 [6]: 51.2 µM (active) and 52.2 µM (active)
- AC50 [7]: 52.3 µM (active)
- outcome [7]: inactive
- AC50 [8]: 38.4 µM (active) and 43.2 µM (active)

Compound: FC(F)(F)C(F)(F)C(F)(F)C(F)(F)C(F)(F)C(F)(F)C(F)(F)I
- outcome [1]: inactive
- outcome [9]: inactive
- outcome [2]: inactive
- outcome [3]: inactive
- outcome [4]: inactive
- outcome [5]: inactive
- outcome [6]: inactive
- outcome [7]: inactive
- outcome [8]: inactive

Compound: O=C(O)C(F)(F)C(F)(F)C(F)(F)C(F)(F)C(F)(F)C(F)(F)C(F)(F)C(F)(F)Cl
- outcome [1]: inactive
- AC50 [9]: 29 µM (active) and 36.7 µM (active)
- AC50 [2]: 32.8 µM (active) and 37.8 µM (active)
- AC50 [3]: 48.6 µM (active)
- AC50 [4]: 55.2 µM (active) and 45.8 µM (active)
- AC50 [5]: 37.3 µM (active)
- outcome [5]: inactive
- AC50 [6]: 48.2 µM (active) and 48.5 µM (active)
- AC50 (CD69, CD69 (gene 969)): 41.5 µM (active) and 30 µM (active)
- AC50 [7]: 8.26 µM (active) and 1.05 µM (active)
- AC50 [8]: 40.4 µM (active) and 45.9 µM (active)

Compound: FC(F)(Br)C(F)(F)C(F)(F)C(F)(F)C(F)(F)C(F)(F)Br
- outcome [1]: inactive
- outcome [2]: inactive
- outcome [3]: inactive
- AC50 [4]: 30 µM (active)
- outcome [4]: inactive
- outcome [5]: inactive
- outcome [6]: inactive
- outcome [7]: inactive
- outcome [8]: inactive

Compound: O=C(CC(=O)C(F)(F)C(F)(F)F)C(F)(F)F
- outcome [1]: inactive
- outcome [9]: inactive
- outcome [2]: inactive
- outcome [3]: inactive
- outcome [4]: inactive
- outcome [5]: inactive
- outcome [6]: inactive
- outcome [7]: inactive
- outcome [8]: inactive

Compound: O=C(O)C(F)(F)C(F)(F)C(F)F
- outcome [1]: inactive
- outcome [2]: inactive
- outcome [3]: inactive
- outcome [4]: inactive
- outcome [5]: inactive
- outcome [6]: inactive
- outcome (CD69, CD69 (gene 969)): inactive
- outcome [7]: inactive
- outcome [8]: inactive

Compound: C=C(C)C(=O)OCCC(F)(F)C(F)(F)C(F)(F)C(F)(F)C(F)(C(F)(F)F)C(F)(F)F
- outcome [1]: inactive
- outcome [9]: inactive
- outcome [2]: inactive
- outcome [3]: inactive
- outcome [4]: inactive
- outcome [5]: inactive
- outcome [6]: inactive
- outcome (CD69, CD69 (gene 969)): inactive
- outcome [7]: inactive
- outcome [8]: inactive

Compound: O=C(O)C(F)(OC(F)(F)C(F)(OC(F)(F)C(F)(OC(F)(F)C(F)(F)C(F)(F)F)C(F)(F)F)C(F)(F)F)C(F)(F)F (configuration not stated)
- outcome [1]: inactive
- outcome [2]: inactive
- outcome [3]: inactive
- outcome [4]: inactive
- outcome [5]: inactive
- outcome [6]: inactive
- outcome (CD69, CD69 (gene 969)): inactive
- outcome [7]: inactive
- outcome [8]: inactive

Compound: O=C(Cl)C(F)(F)C(F)(F)C(F)(F)C(F)(F)C(F)(F)C(F)(F)C(F)(F)C(F)(F)F
- outcome [1]: inactive
- AC50 [2]: 41.1 µM (active) and 38.8 µM (active) and 22.7 µM (active)
- AC50 [3]: 51.4 µM (active)
- outcome [3]: inactive
- AC50 [4]: 30 µM (active)
- outcome [4]: inactive
- AC50 [5]: 23 µM (active)
- outcome [5]: inactive
- AC50 [6]: 30 µM (active)
- outcome [6]: inactive
- AC50 [7]: 41.7 µM (active) and 39.5 µM (active) and 45.8 µM (active)
- AC50 [8]: 45.5 µM (active)
- outcome [8]: inactive
